HP1b chromo inh: inhibitors of HP1-beta chromodomain binding to methylated histone tails; P83916; AlphaScreen HP1-beta / biotin-H3K9me3 peptide binding; Potency, µM (highest dose often 114 µM), most hits filed as inhibitors; 390,000 tested, 0.56% active; AID 540317; also: nearly all actives have a fitted effect of over 70% in size
Target sequence (P83916 whole entry, looked up): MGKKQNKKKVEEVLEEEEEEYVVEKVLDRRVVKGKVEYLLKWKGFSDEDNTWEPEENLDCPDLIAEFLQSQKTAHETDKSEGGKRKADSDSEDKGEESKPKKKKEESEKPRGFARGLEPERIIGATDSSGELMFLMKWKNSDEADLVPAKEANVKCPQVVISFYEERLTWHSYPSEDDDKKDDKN
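Compound inhibition of the preformed complex between 50 nM HP1-beta and 50 nM biotinylated H3K9me3 peptide was read by AlphaScreen. Buffer was PBS pH 7.4 with 0.01% Tween-20. Incubations ran 30 min at room temperature, with 10 ug/mL donor/acceptor beads.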
VDR inhibitor: blocks the human vitamin D receptor; P11473; Potency, µM, usual class: inhibitors; VDR-SRC2-3 peptide fluorescence polarization, 2 h; 400,000 tested, 0.93% active
Target sequence (P11473 whole entry, looked up): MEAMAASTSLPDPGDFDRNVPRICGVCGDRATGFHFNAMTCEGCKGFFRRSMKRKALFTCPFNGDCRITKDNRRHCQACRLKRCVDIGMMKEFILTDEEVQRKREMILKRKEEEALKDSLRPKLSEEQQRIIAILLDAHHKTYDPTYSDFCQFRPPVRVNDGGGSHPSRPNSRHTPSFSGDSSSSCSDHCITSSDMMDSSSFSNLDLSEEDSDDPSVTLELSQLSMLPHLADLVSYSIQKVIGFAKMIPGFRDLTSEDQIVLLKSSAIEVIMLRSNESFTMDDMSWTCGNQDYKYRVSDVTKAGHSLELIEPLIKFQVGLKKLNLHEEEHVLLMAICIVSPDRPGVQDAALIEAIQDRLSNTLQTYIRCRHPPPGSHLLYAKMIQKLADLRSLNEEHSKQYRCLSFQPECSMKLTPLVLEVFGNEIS
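Measured by FP: displacement of SRC2-3 coactivator peptide from VDR by library compounds, following a two-hour ambient incubation.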
PLK1 PBD inh: PLK1 (human) polo-box domain binding inhibition. P53350. Plk1 PBD binding of FITC phosphopeptide, fluorescence polarization. AID 720504. 360,000 tested, 2.8% active. Potency, µM, most hits filed as inhibitors; also: series mostly up to about 57 µM; nearly all actives have a fitted effect of over 65% in size
JMJD2A Tudor: JMJD2A Tudor domain (human) inhibition. O75164. Potency, µM (series often up to 114 µM), usual class: inhibitors. AlphaScreen JMJD2A-Tudor / H3K4me3 peptide binding. 390,000 tested, 4.4% active; also: nearly all actives have a fitted effect of over 50% in size
BAZ2B block: BAZ2B (human) inhibition; AlphaScreen BAZ2B-H3K14Ac peptide displacement; AID 504333; 360,000 tested, 4.4% active; Q9UIF8; Potency, µM (highest dose often 114 µM), most hits filed as inhibitors; also: nearly all actives have a fitted effect of over 60% in size
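AlphaScreen luminescence quantifies BAZ2B engagement of H3K14Ac peptide; the protein and biotinylated peptide are both at 50 nM final, buffer PBS pH 7.4 with 0.01% Tween-20, all steps at room temperature.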
G9a block: G9a (human) methyltransferase inhibition; Q96KQ7; G9a H3K9 monomethylation, AlphaScreen, 2 h; Potency, µM (doses to about 102 µM), usual class: inhibitors; 350,000 tested, 8.8% active; AID 504332; also: nearly all actives have a fitted effect of over 75% in size
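G9a (20 nM) was preincubated 15 min with compound, then reacted 2 h at room temperature with 500 nM biotin-H3K9 peptide and 20 µM SAM. Monomethyl-H3K9 detected by AlphaScreen using anti-H3K9me1 antibody.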
Of the large screens only hits and unclear results are named; the others gave an inactive call. Most compounds without a hit are left out; they make up all but 11% or so of the library. Calls follow the shape of the dose curve; as a rule, active = well fitted curve in the direction sought with a large enough effect; inconclusive = small, poorly fitted or top-dose-only effect, or another doubt; inactive = no such curve, though single readings can be large; an effect the other way counts as inactive or inconclusive.

Cc1ccc(S(=O)(=O)/N=C2\C=C(Nc3cccc(C(=O)O)c3)C(=O)c3ccccc32)cc1	HP1b chromo inh inconclusive, PLK1 PBD inh 60µM, JMJD2A Tudor 45µM, BAZ2B block 13µM, G9a block 10µM
COc1cccc(C2C3=C(N=c4s/c(=C\c5ccc(OCC(=O)O)cc5)c(=O)n42)c2ccccc2CC3)c1 (stereo unspecified)	PLK1 PBD inh inconclusive, JMJD2A Tudor 45µM, BAZ2B block 50µM, G9a block 20µM
CCC(OC(=O)c1cccs1)C(=O)NCc1ccc2c(c1)OCO2 (stereo unspecified)	JMJD2A Tudor 100µM
COc1cc(CN2CCN(C(=O)CC(C)C)CC2)cc(OC)c1OC	HP1b chromo inh inconclusive, JMJD2A Tudor 6.3µM, BAZ2B block 28µM, G9a block inconclusive
COC(=O)c1cccc(NC(=O)CSc2nc(=O)cc(N)n2-c2ccccc2)c1	BAZ2B block 56µM, G9a block inconclusive
COCC(=O)Nc1cc(Cl)ccc1C	none
CC(C)(C)NC(=O)NC(=O)Cn1ccsc1=N	none
COC(=O)NC(c1ccccc1)c1c[nH]c2ccccc12 (stereo unspecified)	none (no result: HP1b chromo inh, PLK1 PBD inh, JMJD2A Tudor, BAZ2B block, G9a block)
CC(=O)c1ccccc1NC(=O)Cn1c(=O)cnc2ccccc21	none
O=C(/C=C/c1ccc(Br)cc1)NCCCn1ccnc1	none (no result: G9a block)
Cc1ccc(OCC(=O)Nc2ccc(S(=O)(=O)Nc3ncccn3)cc2)c(C(C)(C)C)c1	G9a block 14µM (no result: PLK1 PBD inh)
C=CCn1c(C2CCCCC2)n[nH]c1=S	JMJD2A Tudor 5.6µM, G9a block 20µM
COc1ccc(OC)c(Nc2nc(NCCCN(C)C)nc(N)c2[N+](=O)[O-])c1	JMJD2A Tudor 35µM, BAZ2B block 32µM, G9a block 45µM
CCOC(=O)c1sc(NC(=O)CCCCl)nc1C	G9a block 50.1µM
Cc1ccccc1-n1ncc2c1CC(C)(C)CC2NC(=O)c1ccncc1 (stereo unspecified)	none
O=C1C=C(Nc2ccccc2C(=O)O)c2ccccc2C1=O	HP1b chromo inh 16µM, VDR inhibitor inconclusive, PLK1 PBD inh 11µM, JMJD2A Tudor 22µM, BAZ2B block 35µM (no result: G9a block)
Cc1ccc(-c2csc(NC(=O)c3ccccc3Cl)c2C(=O)O)cc1	none
O=c1c2cc([N+](=O)[O-])cc([N+](=O)[O-])c2[nH]n1-c1ccccc1	HP1b chromo inh 35µM, JMJD2A Tudor 35µM, BAZ2B block 40µM, G9a block 28µM
O=C(COC(=O)c1ccccc1C(=O)OCC(=O)NCCc1c[nH]c2ccccc12)NCCc1c[nH]c2ccccc12	JMJD2A Tudor inconclusive, BAZ2B block inconclusive
COc1ccc(N(C(C)C(=O)NN=C2CCCCCCC2)S(C)(=O)=O)cc1 (stereo unspecified)	PLK1 PBD inh 27µM
CCOc1ccccc1-c1nc(-c2ccncc2)no1	BAZ2B block inconclusive
COc1ccc(-c2nc3ccc(Br)cn3c2Cc2ccsc2)cc1OC	none (no result: HP1b chromo inh, VDR inhibitor, JMJD2A Tudor, BAZ2B block, G9a block)
Cc1ccc(S(=O)(=O)N2CCCC2C(=O)Nc2nc3c(s2)CCCC3)cc1 (stereo unspecified)	BAZ2B block inconclusive, G9a block 44.7µM
CCn1c(C)c(C)c2cc(C(=O)NCCCN3CCN(C)CC3)ccc21	BAZ2B block inconclusive, G9a block inconclusive
OCC1O[C@@H](OC2C(O)C(CO)O[C@@]2(CO)O[C@@H]2OC(CO)C(O)C(O)C2O)C(O)C(O)C1O (stereo partly specified)	none (no result: HP1b chromo inh, PLK1 PBD inh, JMJD2A Tudor, BAZ2B block, G9a block)
CCc1ccc2nc(N(Cc3cccnc3)C(C)=O)sc2c1	none (no result: PLK1 PBD inh)
N#C/C(=C/c1ccc(F)cc1)C(N)=S	VDR inhibitor 89µM, PLK1 PBD inh 30µM, G9a block 5.6µM
O=c1oc2cc(O)ccc2c2c1CCCC2	none
COc1ccc(CNc2ncnc3c2[nH]c2ccccc23)cc1	JMJD2A Tudor inconclusive, G9a block 50µM
COc1ccccc1CNC(=O)COC(=O)C1CCN(c2ccc(C(F)(F)F)cn2)CC1	none
Cc1c(C(=O)N(C)Cc2ccccc2)sc2nc(-c3ccc(F)cc3)cn12	none (no result: PLK1 PBD inh)
O=C(NCc1ccccc1)c1ccc2c(=O)n(CC3CCCO3)c(=S)[nH]c2c1 (stereo unspecified)	JMJD2A Tudor 89.1µM
Clc1cccc(Cl)c1/C=C/c1nc2ccccc2[nH]1	none
COc1cc(C2c3c(-c4cc(C)ccc4O)n[nH]c3C(=O)N2CCCO)ccc1OCCC(C)C (stereo unspecified)	none (no result: PLK1 PBD inh)
CCCCCC(=O)NNC(=S)NC(=O)c1ccc([N+](=O)[O-])cc1	HP1b chromo inh inconclusive, VDR inhibitor inconclusive, PLK1 PBD inh 11µM, JMJD2A Tudor inconclusive, G9a block 2.5µM
O=C(CN1CCN(c2ccccc2Cl)CC1)NC1CCCc2ccccc21 (stereo unspecified)	HP1b chromo inh inconclusive, JMJD2A Tudor 1µM, BAZ2B block 20µM, G9a block 8.9µM
O=C1CC(c2cccs2)Sc2nc3ccccc3n21 (stereo unspecified)	G9a block inconclusive
CCC1CCc2c(sc(NC(=O)c3cnccn3)c2C(N)=O)C1 (stereo unspecified)	HP1b chromo inh inconclusive, VDR inhibitor inconclusive, PLK1 PBD inh 3µM, JMJD2A Tudor inconclusive, G9a block 3.5µM
O=c1c2[nH]c3ccccc3c2ncn1CCC1=CCCCC1	JMJD2A Tudor inconclusive
COc1ccc(-c2cc(C(=O)Nc3sc4c(c3C#N)CCCC4)c3ccccc3n2)cc1	none
CCOc1ccc2nc(SCC(=O)NC(=O)NCc3ccco3)[nH]c2c1	BAZ2B block inconclusive, G9a block 50µM
CC1(C)CC(=O)C(Sc2ccccc2[N+](=O)[O-])=C(O)C1	PLK1 PBD inh 11µM, BAZ2B block inconclusive, G9a block 50µM
Nc1nc(-c2ccc3c(c2)CCCC3)c(CC(=O)O)s1	G9a block 50µM
CC(=O)c1c(C(=O)O)[nH]c(C(=O)O)c1C	BAZ2B block inconclusive, G9a block 16µM
Cc1cccc2c(Cl)cc(=O)[nH]c12	none (no result: HP1b chromo inh, VDR inhibitor, PLK1 PBD inh, JMJD2A Tudor)
O=c1c(=O)n(O)c2ccccc2n1O	JMJD2A Tudor 50µM, BAZ2B block 40µM, G9a block 10µM
CC(=O)OCCC(C)CCC=C(C)C (stereo unspecified)	none (no result: HP1b chromo inh, PLK1 PBD inh, JMJD2A Tudor, BAZ2B block, G9a block)
COc1cc2c(=O)n(CCC(=O)NCC3CCCO3)c(=O)n(CC(=O)Nc3ccc(F)cc3)c2cc1OC (stereo unspecified)	none
CCOC(=O)C(=NO)C1=CSC2=NNC(C)(C)N12	none (no result: HP1b chromo inh, VDR inhibitor, JMJD2A Tudor, BAZ2B block, G9a block)
Nc1scc2c(C(=O)N/N=C/c3ccc(Cl)cc3)nn(-c3ccccc3)c(=O)c12	VDR inhibitor inconclusive, PLK1 PBD inh inconclusive, JMJD2A Tudor 45µM, BAZ2B block inconclusive, G9a block inconclusive
O=C(COC(=O)c1ccc(Br)o1)Nc1cccc(S(=O)(=O)N2CCOCC2)c1	none (no result: BAZ2B block, G9a block)
CC(=O)Nc1ccc([C@H]2[C@H](C)CC[C@H]3C(=O)N4[C@@H](CC[C@@H](C)[C@@H]4c4ccc(NC(C)=O)cc4)C(=O)N32)cc1	BAZ2B block 56µM, G9a block inconclusive (no result: HP1b chromo inh, VDR inhibitor, PLK1 PBD inh, JMJD2A Tudor)
Cc1ccc(NC(=O)/C(C#N)=C/c2cc(C)n(-c3ccc(F)cc3)c2C)cc1C	none (no result: PLK1 PBD inh)
